The sample as a whole holds a higher share of hits than the screen did.
SARS PLpro yeast: SARS-CoV PLP inhibition in yeast | 0.19% of 330,000 active | Potency, µM (series often up to 32.9 µM), for inactives: top-dose activity, positive = growth rescue, usual class: activators | S. cerevisiae expressing SARS-CoV PLpro, growth rescue; calls by dose curve; further: potency means the concentration at half of the fitted maximal effect; 0% is about no effect; nearly all actives have a fitted effect of over 55% in size
Cycloheximide cs: affects cycloheximide protein synthesis inhibition readout, counter-screen; max response, %; 12% of 300,000 active; cell reporter, cycloheximide protein synthesis inhibition counterscreen; in the data active means max response mostly above about 13%, no sharp cut-off; inactive means mostly below about 14%; further: read at 38.3 µM for the half of the compounds with a filed dose; 0% is about no effect
TbPYK inhibitor: blocks Trypanosoma brucei pyruvate kinase | Q57TT1 | TbPYK enzyme, Kinase-Glo Plus ATP luminescence, 45 min | Potency, µM (doses to about 76.8 µM), for the others: at the top dose activity, negative = inhibition, most hits filed as inhibitors | 0.12% of 410,000 active | AID 624173; further: potency means the concentration at half of the fitted maximal effect; on the % scale 0 is the no-effect control and ±100 the full control effect; nearly all actives have a fitted effect of over 50% in size
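Readout: single end-point luminescence (Kinase-Glo Plus, 10 min). Reaction conditions were TbPYK/substrate plus 130 uM ADP, 45 min at RT, pH 7.2 TEA buffer. No-enzyme wells served as controls, and data were normalized before concentration-response fitting.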
Shiga toxin inh: blocks Shiga toxin action in Vero cells; Vero cells, Shiga toxin protein synthesis inhibition reporter; inhibition, % at 38.7 µM; 9.2% of 290,000 active; in the data active means inhibition mostly above about 28%, no sharp cut-off; inactive means mostly below about 43%; further: 0% is about no effect
LmPK inhibitor: LmPK (Leishmania mexicana) enzyme inhibition; Q27686; Potency, µM (series often up to 57.5 µM), for the others: at the highest dose activity change, negative = inhibition, usual class: inhibitors; 0.37% of 290,000 active; purified LmPK, Kinase-Glo ATP luminescence, 1 h; further: potency means the concentration at half of the fitted maximal effect; on the % scale 0 is the no-effect control and ±100 the full control effect
Target sequence (Q27686 whole entry, looked up): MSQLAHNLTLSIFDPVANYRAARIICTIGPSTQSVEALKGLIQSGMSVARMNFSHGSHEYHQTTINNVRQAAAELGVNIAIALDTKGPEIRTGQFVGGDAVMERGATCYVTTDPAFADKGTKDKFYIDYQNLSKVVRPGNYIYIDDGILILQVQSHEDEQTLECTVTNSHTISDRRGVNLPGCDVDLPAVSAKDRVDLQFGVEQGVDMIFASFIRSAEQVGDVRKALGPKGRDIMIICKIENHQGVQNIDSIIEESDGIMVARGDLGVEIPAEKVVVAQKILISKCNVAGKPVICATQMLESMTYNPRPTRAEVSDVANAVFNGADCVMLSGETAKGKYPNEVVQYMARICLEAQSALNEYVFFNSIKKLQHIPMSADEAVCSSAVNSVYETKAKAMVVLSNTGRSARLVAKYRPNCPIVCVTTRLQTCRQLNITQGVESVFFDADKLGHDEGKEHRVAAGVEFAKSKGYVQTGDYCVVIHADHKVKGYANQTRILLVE
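Purified LmPK (0.1 nM) with 0.5 mM PEP and 0.1 mM ADP in imidazole buffer pH 7.2 with MgCl2/KCl, 1 h at room temperature. ATP formed was read by luciferase luminescence and normalized to no-enzyme and uninhibited controls.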
NS1 inh: inhibitors of influenza NS1 protein function. Potency, µM (titrated, usually from 46.1 µM), for inactives: top-dose activity, positive = more growth. 0.4% of 270,000 active; calls by dose curve; further: potency means the concentration at half of the fitted maximal effect; actives are rising curves; nearly all actives have a fitted effect of over 50% in size
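S. cerevisiae expressing influenza A NS1, grown in glucose, washed, then diluted 1:100 into pH 6.0 -URA galactose medium with 23 nl compound. Growth recovery read as OD600; NS1-free strain serves as control.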
* = called active by the depositor; ? = inconclusive; . = no result shown; + = active, no number; [ ] = dose if it differs, or a comment. Unless noted, the call rests on the fitted dose curve; in most records, active means well fitted curve in the direction sought with a large enough effect; inconclusive means small, poorly fitted or top-dose-only effect, or another doubt; inactive means no such curve, though single readings can be large; an effect the other way counts as inactive or inconclusive.

SMILES | SARS PLpro yeast | Cycloheximide cs | TbPYK inhibitor | Shiga toxin inh | LmPK inhibitor | NS1 inh
CCOc1cccc(C(=O)NC2CCCCC2)c1 | 4% | 30* | 8% | 101* | 0% | -8%
CCn1c(CSc2nc3ccccc3s2)nc2ccccc21 | -37% | 22 | -4% | 21 | 5% | -135%
c1ccc2c(c1)nc(NCC1CCCO1)c1nnnn12 (centres undefined) | -16% | 21* | 2% | 58* | 3% | -2%
c1ccc2[nH]c(NCc3ccc4c(c3)OCO4)nc2c1 | 0% | 34* | 3% | 63* | -11% | 1%
COC(=O)c1sc2nc(-c3ccco3)ccc2c1N | -10% | 68* | ? | 93* | -22% | -15%
O=C(NCc1ccc(Cl)cc1Cl)C1CCN(S(=O)(=O)c2ccc3c(c2)OCCCO3)CC1 | -8% | 19* | -13% | 15 | -3% | -11%
CCOc1ccccc1CNC(=O)CN1C(=O)c2cccnc2Oc2ccc(Cl)cc21 | . | . | 2%[15.4 µM] | . | . | .
C(=N\n1c2ccccc2c2ccccc21)/c1ccccc1 | -1% | 1 | 1% | -5 | -3% | 4%
Nc1ccc(NC(=O)c2cccs2)cc1 | -1% | 21* | 0% | 23 | 0% | 2%
N/C(=N\OC(=O)c1ccccc1Cl)c1ccncc1 | -1% | 17* | -1% | 71* | 1% | 4%
CCOC(=O)NC(=S)Nc1ccc(OC)cc1 | 1% | 18* | -1% | 33 | -1% | 3%
Cn1ncc2cc(NC(=S)NC(=O)c3ccccc3)ccc21 | 3% | 43* | -2% | 86* | 1% | -12%
CCc1nc2cc3sc(CC)nc3cc2s1 | 0% | 25* | 6% | 74* | 0% | .
O=C(c1ccc([N+](=O)[O-])cc1)N(Cc1ccco1)c1ccccn1 | . | . | 1% | . | . | .
C=CCNC(=S)N/N=C/c1ccc(-c2ccc(Cl)cc2Cl)o1 | . | . | 1% | . | . | .
CCN1C(=O)/C(=C/c2ccc(C)s2)NC1=S | ? | 18 | -26% | 8 | 0% | -8%
Cc1ccc(-n2ncc3c(SCC(N)=O)ncnc32)cc1C | 3% | 48* | 5% | 52* | -2% | 15%
O=[N+]([O-])c1ccc(Cl)c(S(=O)(=O)NCCc2ccccn2)c1 | 1% | . | -1% | . | . | .
COc1ccc(CC(=O)N2CCc3cc(OC)c(OC)cc3C2COc2ccc3c(C)cc(=O)oc3c2)cc1OC (centres undefined) | . | . | 1% | . | . | .
O=C(CNS(=O)(=O)c1ccccc1)OCC(=O)c1ccc(Br)cc1 | -2% | -5 | -6% | -3 | 3% | 10%
CCOc1ccc(C(=O)NC(C)CCc2ccccc2)cc1 (centres undefined) | 4% | 28* | 0% | 29* | 3% | 23%
Oc1ccc(Nc2nc(-c3ccc(Cl)cc3)cs2)cc1 | . | 47* | . | 110* | . | .
COc1ccc(C(=O)OCC(=O)Nc2ccc(Cl)cn2)cc1 | -2% | -1 | 0% | -19 | 11% | 2%
Nn1c(Cc2ccccc2)nc2ccccc2c1=O | . | . | 2% | . | . | .
Clc1ccc(CSc2nnc3ccccn23)c(Cl)c1 | -22% | 60* | 0% | 40* | -5% | -3%
SMILES | SARS PLpro yeast | Cycloheximide cs | TbPYK inhibitor | Shiga toxin inh | LmPK inhibitor | NS1 inh
CCN1CCN(S(=O)(=O)c2ccc(Cl)c(C(=O)Oc3ccc(CC(=O)OC)cc3)c2)CC1 | . | . | 2% | . | . | .
COc1cccc(/C=N/NC(N)=S)c1OCc1cccc(Cl)c1 | 10% | -4 | -2% | -2 | 6% | 19%
CSc1ccc(CN(C)C(=O)C(Cc2ccccc2)NC(=O)c2ccccc2)cc1 (centres undefined) | -4% | 40* | -11% | 65* | -12% | -2%
C/C(=N\NC(=O)OC(C)(C)C)c1cccc([N+](=O)[O-])c1 | 1% | 11 | 2% | 29* | -4% | -1%
CC(=O)Nc1ccccc1/C=C/c1ccc2c(C)ccc(O)c2n1 | 2% | 17* | 1% | 18 | -1% | 3%
O=S(=O)(c1ccccc1)n1ccc2cccnc21 | 0% | -1 | -20% | -14 | 6% | -8%

From PubChem
